Active and inactive are the calls of the source. Unless noted, the rule behind the calls is not given here.

Our source for the composite z-score and z-score values is PubChem BioAssay.

Assay [1] has as its system Wnt5a (protein binding on small-molecule microarray). The assay is described as follows: small molecules binding Wnt5a protein – biophysical, small-molecule microarray, 635/667 nm fluorescence, primary screen (AID 1142).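 Note: fluorescence read at 667 nm with signal to noise per printed feature.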 Conditions: 635 nm fluorescence, higher = more signal.
Assay [2] is described as follows: ATP-based viability of Huh7 replicon cells – cell-based, CellTiter-Glo luminescence, basal, 48 h, cytotoxicity control for HCV replication inhibitor project, primary screen (AID 1143).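 Note: Huh7 hepatoma cells carrying a hepatitis C replication reporter with no stimulus; test concentration not given here.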 Conditions: higher = more signal, called active from +8 up or from −8 down.
The nature of assay [3]: Pseudomonas biofilm growth suppression – PAO1 strain, BacTiter-Glo luminescence, LB-PBS, primary screen (AID 1144). Conditions: P. aeruginosa PAO1 biofilm, 12 h, higher = more signal.
Assay [4] can be described thus: basal CRE-LacZ reporter activity in PC12 – cell-based, unstimulated, primary screen (AID 1145). To be noted: no forskolin, luminescence, 4.5 h, higher = more signal, called active from +8 up or from −8 down.
Assay [5] can be described thus: forskolin-driven CRE-LacZ activity in PC12 – cell-based, CRE-LacZ reporter, forskolin-stimulated, primary screen (AID 1146).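 Note: PC12 cells with 6xCRE LacZ reporter stimulated by forskolin 10 µM; beta-galactosidase reporter signal reflecting CREB driven transcription.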 To be noted: luminescence, 4.5 h, higher = more signal, called active from +8 up or from −8 down.
Assay [6] addresses Streptavidin (Streptomyces avidinii) (UniProt P22629). The assay is described as follows: compounds binding control protein streptavidin – biophysical, small-molecule microarray, 635/667 nm fluorescence, artefact control for SMM compound annotation, primary screen (AID 1147).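 Note: signal reflects streptavidin binding to arrayed compounds as a control protein.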 Conditions: higher = more signal.
Assay [7] can be described thus: probe aInhba binding on compound microarray – biochemical, small-molecule microarray, 635/667 nm fluorescence, primary screen (AID 1148).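 Note: score merges 667nm spot fluorescence with signal-to-noise for antibody binding to printed compounds.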 To be noted: higher = more signal.
Assay [8] addresses Torsin-1A (Homo sapiens) (UniProt O14656). As to the kind of experiment: TOR1A wild-type binding on microarray – cell lysate, small-molecule microarray, lysate, 635/667 nm, primary screen (AID 1149). Conditions: COS7 hTOR1A-WT lysate, 635 nm fluorescence, higher = more signal.
Assay [9] has the same target. As to the kind of experiment: torsin A mutant lysate binding on microarrays – cell lysate, small-molecule microarray, COS7 lysate, 635/667 nm fluorescence, primary screen (AID 1150).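 Note: score pools 667 nm emission and signal to noise measuring lysate protein binding.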 Conditions: COS7 hTOR1A mutant lysate, 635 nm fluorescence, higher = more signal.
For assay [10], the system named is Sonic hedgehog protein (Shh). The assay is described as follows: Sonic hedgehog microarray binding compounds – biochemical, small-molecule microarray, 635/667 nm fluorescence, primary screen (AID 1151).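 Note: Shh protein binding to compounds spotted on small-molecule microarray slides; score combines spot fluorescence intensity with signal-to-noise across triplicate slides.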 To be noted: 635 nm fluorescence, higher = more signal.

Chain of Streptavidin (Streptomyces avidinii) (P22629 whole entry, looked up): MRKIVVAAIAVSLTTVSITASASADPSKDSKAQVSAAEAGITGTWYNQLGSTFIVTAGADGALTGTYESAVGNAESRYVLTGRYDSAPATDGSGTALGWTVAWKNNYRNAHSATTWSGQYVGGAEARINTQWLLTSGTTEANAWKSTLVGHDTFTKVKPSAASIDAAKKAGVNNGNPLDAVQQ
Chain of Torsin-1A (Homo sapiens) (O14656 whole entry, looked up): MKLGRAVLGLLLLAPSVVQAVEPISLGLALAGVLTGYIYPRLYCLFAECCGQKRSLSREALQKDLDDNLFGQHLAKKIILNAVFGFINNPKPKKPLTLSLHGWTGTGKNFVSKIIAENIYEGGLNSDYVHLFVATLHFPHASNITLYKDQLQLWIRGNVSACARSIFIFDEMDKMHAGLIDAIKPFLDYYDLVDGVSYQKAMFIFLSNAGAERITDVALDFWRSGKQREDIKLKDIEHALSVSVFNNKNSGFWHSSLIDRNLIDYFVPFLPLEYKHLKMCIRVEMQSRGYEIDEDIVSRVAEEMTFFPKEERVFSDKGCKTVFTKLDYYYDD

For the molecule `CCN(CC)c1ccc(N2CC=CC34O[C@@H]5C=CCCOC(=O)C5[C@H]3C(=O)N(CCCO)[C@@H]4C2=O)cc1` (stereo not given in full), the composite z-score in [1] was -0.0601; in assay [6], -0.619; in [7], 0.0051; in the assay with Torsin-1A (Homo sapiens) [8], -0.143; in the assay with Torsin-1A (Homo sapiens) [9] it was -0.419; in [10] it was 0.327. Further, the z-score was -2.8 (inactive) in [2], -0.657 (inactive) in [3], 0.0605 (inactive) in [4] and -1.14 (inactive) in assay [5].

Take `Cc1ccc(S[C@]2(C(=O)NCC(C)C)CC(=O)N(Cc3ccccc3)[C@@H]2c2ccc(CO)cc2)cc1`: the composite z-score in [1] is -0.405; in assay [6], -0.987; in assay [7] it was -0.152; with Torsin-1A (Homo sapiens) [8] it was -0.258; with Torsin-1A (Homo sapiens) [9], -0.293; in assay [10], -1.45. Besides, the z-score in assay [2] was -1.13 (inactive); in assay [3] it was 0.459 (inactive); in assay [4], -0.179 (inactive); in assay [5], 0.98 (inactive).

`Cc1c(NC(=O)/C(C#N)=C/C=C/c2ccccc2)c(=O)n(-c2ccccc2)n1C`: the composite z-score came out at 0.17 in assay [1]; 0.783 in assay [6]; 0.0018 in assay [7]; 0.172 with Torsin-1A (Homo sapiens) [8]; 0.426 in the assay with Torsin-1A (Homo sapiens) [9]; 0.522 in assay [10]. In addition, the z-score was -0.328 (inactive) in assay [2], 0.374 (inactive) in assay [3], -0.967 (inactive) in [4] and -0.733 (inactive) in assay [5].

As for `O=C(CS)NCCCCCNC(=O)[C@H]1C[C@H]2C(=O)N[C@@H](Cc3ccccc3)C(=O)N2[C@H]1c1cccc(OCCO)c1`, the composite z-score in [1] was 0.306; in assay [6], -0.304; in [7], 0.0439; with Torsin-1A (Homo sapiens) [8] it was 0.88; with Torsin-1A (Homo sapiens) [9], 0.822; in [10], 1.83. Further, the z-score is -0.178 (inactive) in [2], -0.388 (inactive) in [3], 0.696 (inactive) in assay [4] and -0.0595 (inactive) in [5].

Consider `COc1ccc([Si](C)(C)[C@@H]2[C@@H](CCO)O[C@]3(C(=O)N(Cc4cccc(N(C=O)c5ccccc5)c4)c4ccccc43)[C@H]2C)cc1`, for which the composite z-score in assay [1] was -0.0398; in assay [6] it was 0.156; in [7] it was 0.0543; with Torsin-1A (Homo sapiens) [8], 0.0905; with Torsin-1A (Homo sapiens) [9], -0.004; in assay [10], 0.98. Also, the z-score in assay [2] is -7.17 (inactive); in assay [3] it was 0.465 (inactive); in [4] it was 7.39 (inactive); in assay [5] it was -0.671 (inactive).

For `CC(=O)N1Cc2ccccc2C[C@@]2(N=C(c3ccc(OCCCO)cc3)O[C@H]2c2ccccc2)C1=O`, the composite z-score in assay [1] came to 0.604; in assay [6], 0.326; in assay [7] it was 0.482; with Torsin-1A (Homo sapiens) [8], 0.513; with Torsin-1A (Homo sapiens) [9], 1.17; in assay [10], 1.69. The z-score in [2] was -4.03 (inactive); in assay [3], -0.519 (inactive); in assay [4] it was 1.53 (inactive); in assay [5], -0.634 (inactive).

Regarding `Cn1c2c(c3ccccc31)C(=O)C1NC2C=CC1(C)C(=O)OCc1ccccc1` (stereo not given), the composite z-score in assay [1] is -0.348; in assay [6] it was 0.298; in [7] it was 0.0442; with Torsin-1A (Homo sapiens) [8], -0.327; in the assay with Torsin-1A (Homo sapiens) [9] it was 0.285; in assay [10] it was -0.699. Also, the z-score in assay [2] was -0.171 (inactive); in [3], 0.908 (inactive); in assay [4] it was 1.39 (inactive); in [5] it was 0.716 (inactive).

With `NC(=O)[C@]1(Cc2ccccc2)N=C(c2ccc(OCCCO)cc2)O[C@@H]1c1ccccc1`, the composite z-score in [1] is 0.0788; in assay [6], 0.452; in assay [7], 0.0872; with Torsin-1A (Homo sapiens) [8] it was -0.783; in the assay with Torsin-1A (Homo sapiens) [9] it was -0.0179; in assay [10] it was -0.955. Also, the z-score in [2] is -2.3 (inactive); in [3], -0.783 (inactive); in assay [4], 5.59 (inactive); in assay [5], 1.49 (inactive).

On to `C=C(C)[C@@H]1CC=C(C(O)C2C=CC3C(=O)N(Cc4ccccc4)C(=O)C3N2n2cnnc2)CC1` (stereo not given in full), for which the composite z-score in assay [1] was -0.0115; in assay [6], 0.258; in [7] it was 0.0314; with Torsin-1A (Homo sapiens) [8], 0.0146; with Torsin-1A (Homo sapiens) [9], -0.388; in assay [10] it was -0.408. Further, the z-score in assay [2] was -4.22 (inactive); in assay [3] it was -1.38 (inactive); in assay [4] it was 0.22 (inactive); in [5], -0.0578 (inactive).

With `C=C(CCCC)C(=O)CC[C@@H](OC(=O)c1ccccc1-c1ccccc1C(=O)O)c1ccc(CO)o1`, the composite z-score in assay [1] was 0.233; in [6] it was -0.3; in [7], 0.181; with Torsin-1A (Homo sapiens) [8] it was 1.29; in the assay with Torsin-1A (Homo sapiens) [9] it was 0.854; in assay [10], 1.08. Also, the z-score in assay [2] was 0.0462 (inactive); in assay [3], -0.0968 (inactive); in [4] it was -0.219 (inactive); in assay [5], 0.432 (inactive).

Consider `CC1CC/C=C\[C@H]2OC34C=CCN(c5ccc6ccccc6c5)C(=O)[C@H]3N(CCCCCO)C(=O)[C@@H]4C2C(=O)O1` (stereo not given in full), for which the composite z-score in [1] is -1.12; in [6] it was -1.72; in assay [7], -0.233; in the assay with Torsin-1A (Homo sapiens) [8], -1.03; with Torsin-1A (Homo sapiens) [9] it was -1.19; in assay [10], -1.18. Moreover, the z-score in assay [2] is 0.385 (inactive); in assay [3], 0.669 (inactive); in assay [4], 0.333 (inactive); in [5], -0.233 (inactive).

On to `O=c1cccc(-c2ccc3ccccc3c2)o1`, for which the composite z-score in assay [1] was -0.0955; in assay [6], 0.351; in assay [7], -0.025; with Torsin-1A (Homo sapiens) [8], -0.0735; with Torsin-1A (Homo sapiens) [9], -0.0223; in assay [10], 0.27. Moreover, the z-score in [2] is -2.3 (inactive); in [3], 0.787 (inactive); in [4] it was 0.425 (inactive); in assay [5] it was 0.0815 (inactive).

Regarding `O=C(CS)NCCCCCCNC(=O)[C@H]1C[C@H]2C(=O)N3CCC[C@H]3C(=O)N2[C@H]1c1ccc(O)cc1`, the composite z-score is -0.161 in assay [1]; -0.322 in assay [6]; -0.05 in assay [7]; 0.624 with Torsin-1A (Homo sapiens) [8]; 0.947 with Torsin-1A (Homo sapiens) [9]; 1.8 in assay [10]. Moreover, the z-score was -0.514 (inactive) in assay [2], -0.256 (inactive) in [3], 0.675 (inactive) in [4] and 0.465 (inactive) in assay [5].

For `COCCOC(=O)N1C(=O)[C@@]2(c3cc(C#Cc4ccc(OC)cc4)ccc31)[C@H](C(N)=O)[C@H]1C(=O)O[C@H](c3ccccc3)[C@H](c3ccccc3)N1[C@@H]2c1ccc(O)cc1`, the composite z-score was 0.115 in assay [1]; -1.23 in assay [6]; 0.295 in assay [7]; -1.2 with Torsin-1A (Homo sapiens) [8]; -1.29 with Torsin-1A (Homo sapiens) [9]; -0.692 in assay [10]. Further, the z-score is -4.24 (inactive) in assay [2], 0.0989 (inactive) in assay [3], 0.0776 (inactive) in [4] and -0.844 (inactive) in assay [5].

As for `CCOC(=O)N1C(c2ccc(OCCCO)cc2)=NC(C(=O)OC)N1C(=O)OCC` (stereo not given), the composite z-score stood at 0.506 in [1]; 0.829 in assay [6]; 0.0614 in [7]; 0.497 in the assay with Torsin-1A (Homo sapiens) [8]; 0.36 with Torsin-1A (Homo sapiens) [9]; 1.13 in [10]. The z-score in assay [2] is -2.41 (inactive); in assay [3], -1.33 (inactive); in assay [4], 0.139 (inactive); in assay [5], 0.666 (inactive).
